{"source": "PubChem BioAssay AID588342", "about": "(National Center for Advancing Translational Sciences (NCATS), 2011)", "note": "The whole screen tested about 360,000 compounds, of which about 25,000 (6.9%) were called active. Another 9% or so got no clear call; they are omitted. The call rests on the fitted dose curve; in most records, active means well fitted inhibition curve with a large enough effect; inconclusive means small, poorly fitted or top-dose-only effect; inactive means flat fitted curve, though single readings scatter. Many of the other results were omitted from the sample, so actives are more common in it than they were. Potency means the concentration at half of the fitted maximal effect.", "data": [{"target": "Luciferin 4-monooxygenase (Photinus pyralis) (UniProt P08659)", "sequence (P08659 whole entry, looked up)": "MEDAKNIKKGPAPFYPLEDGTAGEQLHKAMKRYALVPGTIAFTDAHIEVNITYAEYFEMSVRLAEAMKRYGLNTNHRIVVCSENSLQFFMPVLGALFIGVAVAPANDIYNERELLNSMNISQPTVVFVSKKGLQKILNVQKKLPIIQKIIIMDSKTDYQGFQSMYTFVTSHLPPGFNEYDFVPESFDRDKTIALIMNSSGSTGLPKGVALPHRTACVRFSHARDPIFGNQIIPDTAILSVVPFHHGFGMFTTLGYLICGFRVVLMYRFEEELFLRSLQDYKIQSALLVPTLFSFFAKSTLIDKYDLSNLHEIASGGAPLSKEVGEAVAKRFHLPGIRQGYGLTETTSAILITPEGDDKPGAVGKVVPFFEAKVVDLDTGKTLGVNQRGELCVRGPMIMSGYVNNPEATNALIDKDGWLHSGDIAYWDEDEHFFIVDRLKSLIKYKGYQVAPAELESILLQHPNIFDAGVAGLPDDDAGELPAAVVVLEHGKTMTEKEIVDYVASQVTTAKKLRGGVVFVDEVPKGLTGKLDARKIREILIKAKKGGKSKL", "experiment": "qHTS profiling assay for firefly luciferase inhibitor/activator using purifed enzyme and Km concentrations of substrates (counterscreen for miR-21 project); further: nearly all actives have a fitted effect of over 55% in size;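 on activity change, negative = inhibition: plate controls were vehicle for no effect and reference inhibitor for full effect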", "details": "purified FLuc, luminescence inhibition; series mostly up to 57.5 µM; activity change, negative = inhibition: at the top concentration", "how_it_was_run": "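Purified P. pyralis luciferase, 10 nM final, with Km-level 10 uM D-luciferin and 10 uM ATP in 50 mM Tris acetate pH 7.5, 10 mM Mg acetate, 0.01% Tween-20, 0.05% BSA; 6-point qHTS titration about 60 µM downward; luminescence read.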", "values": [{"compound": "O=C1CN(C(=O)Nc2ccccc2C(F)(F)F)C(c2ccccc2)c2c(sc3c2CCCC3)N1", "note": "(stereo unspecified)", "activity change, negative = inhibition": "-7.07% (inactive)"}, {"compound": "COc1ccc(S(=O)(=O)N2CCN(c3ccc(F)cc3)CC2)cc1-c1noc(C)n1", "activity change, negative = inhibition": "-4.3% (inactive)"}, {"compound": "O=C(Nc1cccn(Cc2ccccc2Cl)c1=O)NC1CCCCC1", "Potency": "21.3 µM (active)"}, {"compound": "C=CCNC(=O)COC(=O)CNC(=O)c1cc(Cl)cc([N+](=O)[O-])c1", "activity change, negative = inhibition": "2.04% (inactive)"}, {"compound": "CCOc1ccc(C2CC(=O)c3c([nH]c(C(=O)OCc4ccccc4)c3C)C2)cc1", "note": "(stereo unspecified)", "activity change, negative = inhibition": "-3.69% (inactive)"}, {"compound": "COc1ccc(-n2ncc3c(N4CCCc5ccccc54)ncnc32)cc1", "Potency": "1.35 µM (active)"}, {"compound": "COc1ccc(CCNC(=O)c2cnc(Cl)c(Cl)c2)cc1", "activity change, negative = inhibition": "-8.36% (inactive)"}, {"compound": "CCOc1ccc(CNC(=O)c2cc(=O)[nH]c3ccc(S(=O)(=O)N4CCCCC4)cc23)cc1", "activity change, negative = inhibition": "1.65% (inactive)"}, {"compound": "O=C(O)c1cscn1", "activity change, negative = inhibition": "-0.163% (inactive)"}, {"compound": "CSc1ccccc1C(=O)OCC(=O)N1CCN(C(C)=O)CC1", "activity change, negative = inhibition": "-2.52% (inactive)"}, {"compound": "COc1ccc(C(=O)NCc2ccc(C)cc2)cc1S(=O)(=O)N1CCCC1", "activity change, negative = inhibition": "-0.328% (inactive)"}, {"compound": "Cc1cccc(Cn2c(=O)n(CCC(=O)NCCc3ccc(Cl)cc3)c(=O)c3sccc32)c1", "activity change, negative = inhibition": "-3.53% (inactive)"}, {"compound": "Cc1cccc(C)c1NC(=O)COC(=O)c1c(C)nn(-c2ccccc2)c1C", "activity change, negative = inhibition": "-19% (inactive)"}, {"compound": "CC(C)(C)NC(=O)c1cc(NC(=O)c2ccco2)cc(NC(=O)c2ccco2)c1", "activity change, negative = inhibition": "-18% (inactive)"}, {"compound": "Cc1cc(C)nc(SCC(=O)c2ccc(Cl)cc2)n1", "activity change, negative = inhibition": "1.59% (inactive)"}, {"compound": "Cc1ccc2nc(-c3ccc(NC(=O)CN(C)S(=O)(=O)c4ccccc4)cc3)sc2c1", "Potency": "15.1 µM (active)"}, {"compound": "COCCn1cnc2c1c(=O)n(CC(=O)NN)c(=O)n2Cc1ccccc1", "activity change, negative = inhibition": "-0.963% (inactive)"}, {"compound": "COc1ccc(CCC(=O)NCc2ccc3c(c2)CCN3C(=O)c2ccc(F)cc2)cc1", "activity change, negative = inhibition": "-15.3% (inactive)"}, {"compound": "COc1ccc(NC(=O)CN2CCCN(Cc3ccccc3)S2(=O)=O)cc1", "activity change, negative = inhibition": "-13.7% (inactive)"}, {"compound": "CC(C)CCC(C)NC(=O)c1ccc2nccnc2c1", "note": "(stereo unspecified)", "activity change, negative = inhibition": "-15% (inactive)"}, {"compound": "CC(C)c1ccc(/C=C/C(=O)NCCCN2CCOCC2)cc1", "Potency": "21.3 µM (active)"}, {"compound": "NS(=O)(=O)c1ccc(NC(=O)COC(=O)c2cc3ccccc3oc2=O)cc1", "activity change, negative = inhibition": "-6.92% (inactive)"}, {"compound": "O=c1oc(/C=C/c2ccccc2)nc2ccccc12", "activity change, negative = inhibition": "-0.823% (inactive)"}, {"compound": "COc1cc(OC)c(OC)cc1/C=C/c1nc2cc3ccccc3cc2c(=O)n1-c1ccc(F)c(Cl)c1", "activity change, negative = inhibition": "-1.28% (inactive)"}, {"compound": "COC(=O)C1=C(C)NC(=S)NC1c1ccc(OCC(=O)N2CC(C)OC(C)C2)c(OC)c1", "note": "(stereo unspecified)", "activity change, negative = inhibition": "3.18% (inactive)"}, {"compound": "Cc1[nH]c2ccccc2c1SCC(=O)Nc1nccs1", "Potency": "23.9 µM (active)"}, {"compound": "Cc1c(O)c(C)c2c(c1O)C(=O)C[C@@H](c1ccccc1)O2", "activity change, negative = inhibition": "-0.7% (inactive)"}, {"compound": "COc1ccc(-c2c(C)c3ccc(O)c(CN4CCCC4)c3oc2=O)cc1OC", "activity change, negative = inhibition": "-0.838% (inactive)"}, {"compound": "CC(=O)NCCC(=O)Nc1nc(-c2ccc3c(c2)OCCO3)cs1", "Potency": "19 µM (active)"}, {"compound": "Cc1ccc2nc3c(cc(C(=O)NC4CCCCC4)c(=N)n3C(C)C)c(=O)n2c1", "activity change, negative = inhibition": "-2.1% (inactive)"}, {"compound": "COc1ccc(NC(=O)CSc2nnc(C3CC3)n2C)cc1S(=O)(=O)N1CCCCC1", "activity change, negative = inhibition": "5.35% (inactive)"}, {"compound": "CC(C)(c1ccccc1)c1ccc(OCCN2CCCC2)cc1", "activity change, negative = inhibition": "0.0605% (inactive)"}, {"compound": "CC(C)OCCCn1c(SCC(=O)c2ccccc2)nc2c(sc3ccccc32)c1=O", "activity change, negative = inhibition": "-0.642% (inactive)"}, {"compound": "Cc1ccc(Cl)cc1NC(=O)CCC(=O)N1CC(C)Sc2ccccc21", "note": "(stereo unspecified)", "activity change, negative = inhibition": "-4.47% (inactive)"}, {"compound": "CC(=O)Oc1ccc(C)cc1N1C(=O)c2ccc(C(=O)O)cc2C1=O", "activity change, negative = inhibition": "-5.61% (inactive)"}, {"compound": "COc1ccc(C(=O)Cn2nnc(-c3ccc(N4CCOCC4)cc3)n2)cc1OC", "Potency": "8.49 µM (active)"}, {"compound": "O=C(CCNS(=O)(=O)c1ccc(Br)cc1)NCC1CCCO1", "note": "(stereo unspecified)", "activity change, negative = inhibition": "3.61% (inactive)"}, {"compound": "COc1ccc(-c2cn3c(n2)sc2cc(C(=O)Nc4ccccc4F)ccc23)cc1", "activity change, negative = inhibition": "-7.07% (inactive)"}, {"compound": "CNC(=S)N/N=C/c1cn(Cc2ccc(C)cc2)c2ccccc12", "activity change, negative = inhibition": "-5.46% (inactive)"}, {"compound": "COc1ccc(N(CCC(=O)NCCc2ccccc2)S(=O)(=O)c2ccc(C)cc2C)cc1", "activity change, negative = inhibition": "-19.9% (inactive)"}, {"compound": "CCOc1ccc(/C=N/NC(=O)CSc2ccccn2)cc1O", "activity change, negative = inhibition": "-2.26% (inactive)"}, {"compound": "CCOC(=O)C1=C(N)N2C(=O)C(C)SC2=C(C(=O)OCC)C1c1cc(OC)c(OC)c(OC)c1", "note": "(stereo unspecified)", "activity change, negative = inhibition": "-0.321% (inactive)"}, {"compound": "O=C1C(C=NCC2CCCO2)=C(O)c2ccccc21", "note": "(stereo unspecified)", "Potency": "19 µM (active)"}, {"compound": "CCNC(=O)CC1C(=O)N(c2ccc(F)cc2)C(=O)N1CCc1sccc1C", "note": "(stereo unspecified)", "activity change, negative = inhibition": "-2.04% (inactive)"}, {"compound": "Cc1ccc(OC(=O)c2cc3ccccc3o2)cc1", "Potency": "0.757 µM (active)"}, {"compound": "CCc1ccccc1NC(=O)c1ccc2nc(CCc3ccccc3)oc2c1", "activity change, negative = inhibition": "-22.5% (inactive)"}, {"compound": "Cc1cccc(Nc2ccccc2C(=O)NCc2ccco2)c1C", "activity change, negative = inhibition": "3.31% (inactive)"}, {"compound": "COC(=O)c1ccc2c(c1)N(CC(=O)Nc1ccc(C)c(C)c1)C(=O)c1ccccc1S2", "activity change, negative = inhibition": "-1.58% (inactive)"}, {"compound": "CC(Sc1oc(-c2ccco2)nc1S(=O)(=O)c1ccc(Br)cc1)c1ccccc1", "note": "(stereo unspecified)", "activity change, negative = inhibition": "3.32% (inactive)"}, {"compound": "CCN(CC)c1ccc(C(=O)N/N=C/c2ccc(N3CCOCC3)cc2)cc1", "activity change, negative = inhibition": "-6.56% (inactive)"}, {"compound": "O=C(NCCc1ccccc1)c1ccc2c(c1)N(Cc1ccc(F)cc1)C(=O)c1ccccc1S2(=O)=O", "activity change, negative = inhibition": "-0.75% (inactive)"}]}]}
